# Bioassay records (PubChem)
# This is a sample that favours compounds with a hit; in the whole collection about 4.7% have one here.
# D1 antagonist: Antagonist of Human D 1 Dopamine Receptor: qHTS | 360,000 tested, 3.2% active | activity change, negative = inhibition, % at 10 µM | HEK293 TREx D1 cells, calcium flux, dopamine EC80; hits give low values | AID 504652, 2011; in the data active means activity change below about -30%
# Target sequence (P21728 whole entry, looked up): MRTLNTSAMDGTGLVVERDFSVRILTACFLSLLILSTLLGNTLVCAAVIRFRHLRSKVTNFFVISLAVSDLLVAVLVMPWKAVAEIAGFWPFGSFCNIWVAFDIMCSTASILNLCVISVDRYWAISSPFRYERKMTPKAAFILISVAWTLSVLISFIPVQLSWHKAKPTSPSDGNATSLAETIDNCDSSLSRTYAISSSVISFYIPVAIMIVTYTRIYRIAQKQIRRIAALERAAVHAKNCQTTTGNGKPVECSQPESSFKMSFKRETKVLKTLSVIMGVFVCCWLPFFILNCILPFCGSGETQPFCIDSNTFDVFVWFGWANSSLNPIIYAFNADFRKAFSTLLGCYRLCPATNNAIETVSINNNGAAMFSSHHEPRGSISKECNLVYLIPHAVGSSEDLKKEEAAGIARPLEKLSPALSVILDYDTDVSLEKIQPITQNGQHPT
#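 HEK293 T-REx cells expressing inducible, force-coupled D1 receptor; no-wash Ca dye, 30–90 min RT. Cmpd → 180 s read at 1 Hz → EC80 DA → 180 s read.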
# D1 potentiator: Potentiators of Human D1 Dopamine Receptor: qHTS. 360,000 tested, 0.036% active. potentiation, % at 10 µM. HEK293 TREx D1 cells, calcium flux, dopamine EC20 potentiation. D(1A) dopamine receptor (Homo sapiens), P21728; in the data active means potentiation above about 30%
# TRHR ag: qHTS for Small Molecule Agonists and Allosteric Enhancers of Human TRH Receptor: Primary Screen for Agonists; TRHR cells, calcium flux fluo-8, FDSS agonist mode; activation, % at 2 µM; Thyrotropin-releasing hormone receptor (Homo sapiens), P34981; 360,000 tested, 0.18% active
#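 In this calcium-flux screen, cells bearing human TRHR are dye-loaded with fluo-8, baselined for 10 cycles, then exposed to library compounds; positive kinetic calcium responses during the agonist phase mark hits, with TRH as control.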
# D1 ag: Allosteric Agonists of the Human D1 Dopamine Receptor: qHTS. D(1A) dopamine receptor (Homo sapiens), P21728. HEK293 T-REx D1 cells, calcium flux, agonist mode. activation, % at 2 µM. 360,000 tested, 1% active
#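 Agonism was scored from calcium flux recorded over 180 s (1 read/s) after pintool compound addition, following a 10-cycle baseline. Cells were inducible force-coupled HEK293 TREx D1, plated overnight at 30 C and loaded with no-wash calcium dye.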
# TRHR enhancer: qHTS for Small Molecule Agonists and Allosteric Enhancers of Human TRH Receptor: Primary Screen for Enhancers. TRHR cells, fluo-8 calcium fluorescence, EC20 TRH enhancement. enhancement, % at 2 µM. 360,000 tested, 0.66% active; in the data active means enhancement above about 30%
#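 TRHR-expressing cells loaded with fluo-8 calcium dye were read kinetically (ex 480/em 530) during compound addition, then stimulated with an EC20 of TRH (10 nM final). Enhancement of the Gq-mediated intracellular calcium response was scored.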
# A number is an active result; 0 = inactive; - = no result shown. Unless noted, no stated cut-off is given here; in the data, active means activation above about 30%; inactive means the rest.
SMILES,D1 antagonist,D1 potentiator,TRHR ag,D1 ag,TRHR enhancer
COc1cccc(CNC(=O)c2cccc(NC(=O)CC3SC(N4CCCCC4)=NC3=O)c2)c1 (stereo not given),0,0,0,0,36
Cc1ccc(SCc2cc(-c3ccc(Cl)cc3)no2)cc1,0,0,0,36.3,0
NC(=O)N/N=C/c1ccc(-c2ccc([N+](=O)[O-])cc2)o1,0,0,0,0,0
O=C(CSc1n[nH]c(-c2cccnc2)n1)Nc1ccccc1,0,0,0,0,0
CC(=O)Nc1ccc(OS(=O)(=O)c2ccc(C(C)(C)C)cc2)cc1,-56,0,0,0,0
Cc1ccc2c(=O)cc(C(=O)Nc3nnc(CC(C)C)s3)oc2c1C,0,0,0,0,0
CSC1=NC(C)(C)CC2(C)Nc3ccccc3N12 (stereo not given),-32,0,0,0,0
C=CCn1c(Cc2nc3ccc(Cl)cc3[nH]2)n[nH]c1=S,0,0,0,0,0
CCc1ccc(NC(=O)CCc2ccc(C)o2)cc1,0,0,0,0,0
CCc1cccc(-n2nnc(-c3nc(-c4ccc5c(c4)OCO5)no3)c2C)c1,0,0,0,0,0
COc1ccc(N2C(=O)CC(Nc3cccc([N+](=O)[O-])c3)C2=O)cc1 (stereo not given),-33,0,0,0,0
CCC(C)(C)n1nnnc1C(c1cc2ccc(OC)cc2[nH]c1=O)N1CCc2ccccc2C1 (stereo not given),0,0,0,0,0
Cc1ccc(Cl)cc1N(C)C(=O)c1cc2c(Cl)nc3ccccc3c2s1,0,0,0,0,0
CC(C)OP(=O)(OC(C)C)C(NC(=O)c1ccccc1Br)C(N)=O (stereo not given),0,0,0,0,32
CC(=O)N1CCN(c2ncnc3sc(-c4ccccc4)cc23)CC1,0,0,0,0,40
CC(=O)N1CCc2c(sc3c2c(=O)n(CCc2ccccc2)c(=O)n3Cc2cccc(C)c2)C1,0,0,0,0,0
O=C(Cc1ccccc1)Nc1ccc(NC(=O)c2cccs2)cc1Cl,-30.8,0,0,0,0
O=c1c2cc3c(cc2n(Cc2ccccc2)c(=O)n1Cc1nc(-c2ccccc2)no1)OCO3,0,0,0,0,0
COc1ccc(CCNC(=O)CCS(=O)(=O)c2cc(Br)cc3c2N(C(C)=O)CC3)cc1OC,0,0,0,0,0
CCOC(=O)c1ccc(NC(=O)CN2C(=O)c3cccnc3Sc3ccccc32)cc1,0,0,0,0,0
CCc1cccc(OCCOC(=O)CNS(=O)(=O)c2ccc(NC(C)=O)cc2)c1,0,0,0,0,0
c1cncc(CNc2ncnc3ccc(-c4ccco4)cc23)c1,-77,0,0,0,0
Cc1cccc(C(C)(C)C)c1OCCN1CCCC1,-31.7,0,0,0,0
CCN1C(=O)C2(c3ccccc31)c1c(oc3ccc(C)cc3c1=O)C(=O)N2CCCOC(C)C (stereo not given),0,0,0,0,0
COc1ccc(C(=O)Nc2ccc(-n3nncc3-c3ccc(OC)c(OC)c3)cc2)cc1,0,0,0,0,0
SMILES,D1 antagonist,D1 potentiator,TRHR ag,D1 ag,TRHR enhancer
Cc1ccc(F)cc1NC(=O)c1sc2ncn(CC(=O)N3CCN(c4ccccn4)CC3)c(=O)c2c1C,0,0,0,0,0
CC(C)C(=O)N1CCN(c2ccc(NC(=O)COc3ccccc3[N+](=O)[O-])cc2)CC1,-31,0,0,0,0
Clc1ccccc1CN(Cc1ccccc1)C(c1cccs1)c1nnnn1C1CCCC1 (stereo not given),-34.0,0,0,0,0
Cc1ccccc1NC(=O)CSc1cn(CC(=O)N2CCCCCC2)c2ccccc12,0,0,0,0,0
O=C(Nc1ccccc1)Nc1ccc(F)c([N+](=O)[O-])c1,-47.7,0,0,0,0
Cc1cccc(N(C)c2nc3ccccc3c3nnc(C)n23)c1,0,0,0,0,0
CCCCN(CCCNc1ncnc2nc[nH]c12)c1ccccc1,0,0,0,0,0
COc1ccc(C2(O)CCN(CC(=O)Nc3nccs3)CC2)c(OC)c1,-31,0,0,0,0
Cc1ccc(Cl)cc1NC(=O)Nc1nnc(N(C)Cc2ccccc2)s1,0,0,0,0,0
CCCOc1ccc(CSC2=NCCN2)cc1[N+](=O)[O-],0,0,0,0,0
CCC1=NN2C(=N)/C(=C/c3ccc(OS(=O)(=O)c4ccccc4)c(OC)c3)C(=O)N=C2S1,0,0,0,0,0
COc1ccc(CNC(=O)c2ccc3nc(CCc4ccccc4)oc3c2)cc1OC,0,0,0,0,0
O=C(Nc1ccn(Cc2ccccc2F)n1)c1ccc(COc2ccc(Br)cc2)cc1,-54,0,0,52,0
COc1cc(C(=O)NNC(=S)NC(=O)c2ccccc2C)cc(OC)c1OC,0,0,0,47,0
O=C(/C=C/c1cccc([N+](=O)[O-])c1)NCCN1C(=O)S/C(=C\c2ccc(F)cc2)C1=O,-40,0,0,0,0
CCOc1ccc(/C=C/c2nc(C#N)c(NCCc3ccccc3)o2)cc1,-37,0,0,0,0
O=C(NNC(=S)NC(=O)c1cccc([N+](=O)[O-])c1)c1ccc(Br)cc1,0,0,0,32.3,0
O=C(c1cc(Cl)nc2ccccc12)N1CCN(S(=O)(=O)c2cccc(C(F)(F)F)c2)CC1,-32.5,0,0,0,0
O=C(NCCNC(=O)c1ccccc1O)c1ccccc1O,0,0,0,0,0
CCOc1ccc(-c2csc(-c3c(N)c(C(=O)c4ccc5c(c4)OCO5)n4ccccc34)n2)cc1,0,0,0,41.8,0
COc1ccc(CCNC(=O)Cn2cc(S(=O)(=O)Cc3ccc(F)cc3)c3ccccc32)cc1OC,0,0,0,0,0
Fc1ccc(-n2ncc3c(Nc4cccc(Cl)c4)ncnc32)cc1,0,0,0,0,0
CCOC(=O)N1CCC(NS(=O)(=O)c2ccc(C)cc2)CC1,-39,0,0,0,0
Cc1ccc(S(=O)(=O)Nc2nccs2)cc1[N+](=O)[O-],0,0,0,0,0
Cc1cc(NC(=O)CSCC(=O)Nc2ccccc2OC(F)F)no1,0,0,0,0,0
SMILES,D1 antagonist,D1 potentiator,TRHR ag,D1 ag,TRHR enhancer
O=C(CC(c1ccccc1)c1ccccc1O)NCCN1CCOCC1 (stereo not given),-53.3,0,0,0,0
S=C(Nc1ccc(Cl)cc1)NC1CCN(Cc2ccccc2)CC1,-78.1,0,0,39.4,38.3
O=C(NCCCCCCNC(=O)c1ccccc1O)c1ccccc1O,-42,0,0,0,0
COc1cc(C(=O)Nc2ccccc2SCc2cc(=O)n3nc(C)sc3n2)cc(OC)c1OC,-50.2,0,0,0,0
COc1ccc(-n2cc(C(=O)NC(C)c3ccccc3)c3ccccc3c2=O)cc1 (stereo not given),0,0,0,0,0
Cc1cc(C)c(NC(=O)Cn2c(=O)n(CC(=O)NCc3ccccc3Cl)c(=O)c3sccc32)c(C)c1,0,0,0,0,0
